# An excerpt weighted towards active compounds, which were near 4.6% of everything screened.
# HCV inhibitor: qHTS Assay for Inhibitors of Hepatitis C Virus (HCV). Huh7.5.1 HCVcc-Cre infection, luciferase reporter, 44 h. Potency, µM (doses to about 41.8 µM), for the others: at the top dose activity change, negative = inhibition, actives largely listed as inhibitors. hit rate 3.4% among 340,000. AID 651820, 2012; active means well fitted inhibition curve with a large enough effect; inconclusive means small, poorly fitted or top-dose-only effect, or another doubt; inactive means no such curve, though single readings can be large or run the other way
#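 Infectious HCVcc-Cre (~0.5 moi) was added to cells just after compound, with cells seeded 4 h earlier at 1,000 per well. Luciferase activity after 44 h culture reported infection; substrate was incubated 15 min at room temperature before reading.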
# MARV entry inh: qHTS for inhibitors of binding or entry into cells for Marburg Virus | Marburg virus pseudotyped entry inhibition, cell reporter | Potency, µM (highest dose often 37.8 µM), inactives show top-dose activity change, negative = inhibition, hits mostly inhibitors | hit rate 1.8% among 300,000 | AID 540276, 2011; calls by dose curve; tested in HEK293 cells
# Vaccinia mCherry: qHTS for Stage-Specific Inhibitors of Vaccinia Orthopoxvirus: mCherry Reporter Primary qHTS | Vaccinia virus mCherry reporter infection, fluorescence | Potency, µM (highest dose often 36.5 µM), for the others: at the top dose activity change, negative = inhibition, most hits filed as inhibitors | hit rate 0.63% among 310,000 | AID 720579, 2013; calls by dose curve; tested in A549 cells; further: nearly all actives have a fitted effect of over 35% in size
# VACV Venus inh: qHTS for Stage-Specific Inhibitors of Vaccinia Orthopoxvirus: Venus Reporter Primary qHTS | Potency, µM (doses to about 36.5 µM), for inactives: at the top dose activity change, negative = inhibition, hits mostly inhibitors | hit rate 0.46% among 330,000 | Vaccinia virus Venus reporter expression, fluorescence | AID 720580, 2013; calls by dose curve; tested in A549 cells; further: nearly all actives have a fitted effect of over 30% in size
# Lassa entry inh: qHTS for Inhibitors of binding or entry into cells for Lassa Virus; Lassa virus pseudotype entry inhibition, cell reporter; Potency, µM (top dose mostly 37.9 µM), for the others: top-dose activity change, negative = inhibition, most hits filed as inhibitors; hit rate 1.2% among 300,000; AID 540256, 2011; calls by dose curve; tested in HEK293 cells; further: nearly all actives have a fitted effect of over 50% in size
# * hit, by the source's call; i = inactive; ? = inconclusive; . = no result shown; ! = not confirmed by another sample; [ ] = another dose, or the depositor's remark. On the % scale 0 is the no-effect control and ±100 the full control effect; potency means the concentration at half of the fitted maximal effect.
SMILES,HCV inhibitor,MARV entry inh,Vaccinia mCherry,VACV Venus inh,Lassa entry inh
C[C@H]1CN=C(N(C)C)N1CC1CCC(C(C)(C)C)CC1 (some centres not stated),?,.,7.9µM*,?,.
CC(NC(=O)Cn1ncc(Cl)c(Cl)c1=O)C12CC3CC(CC(C3)C1)C2 (configuration not stated),10µM*,?,?,?,?
CSc1ccccc1OCc1cc(C(=O)NC(C)c2cnn(C)c2)no1 (configuration not stated),-6%,17%,-21%,-15%,7%
COc1ccc(CNC(=S)Nc2ccc3nc(N4CCN(C)CC4)cc(C)c3c2)cc1,?,?,?,-10%,?
COC(=O)c1c(NC(=O)Cc2cccs2)sc(C)c1C,11µM*,-20%,.,.,10%
CCN(CC)c1ccc(/C=N/Nc2nc3ccccc3[nH]2)cc1,13µM*,8.2µM*,.,.,8.2µM*
CCOC(=O)c1c(C)c(C(=O)NCc2cccnc2)c(C)n1CC,2%,1%,.,.,-2%
O=C(CSc1ccc(S(=O)(=O)N2CCCC2)cn1)Nc1ccc([N+](=O)[O-])cc1C(F)(F)F,13µM*,?,-6%,-17%,-25%
Cc1ccccc1NC(=O)COc1ccccc1C(=O)Nc1ccccc1,.,.,-3%,-20%,.
CC(=O)Nc1cc(C(=O)N2CCN(c3ccccc3)CC2C)cc2ncn(CCc3ccccn3)c12 (configuration not stated),.,.,2%,9%,.
CCN(CC)c1ccc(/C=N/NC(=O)CNC(=O)C2COc3ccccc3O2)c(O)c1 (configuration not stated),11µM*,4.5µM*,2.8µM*,?,11µM*
CCC(C)n1c(SCC(=O)Nc2cc(C)on2)nc2ccccc2c1=O (configuration not stated),?,4µM*,i,?,-12%
COc1ccc(-c2cnc(SCC(=O)Nc3nc(C(C)(C)C)cs3)n2Cc2ccco2)cc1,4.5µM*,?,.,-17%,13µM*
COc1ccc(Cl)cc1NC(=O)NCCCl,?,5%,.,10µM*,8%
Cc1nc(N2CCCCC2)sc1C(=O)c1cccc([N+](=O)[O-])c1,?,-7%[46.1 µM],-26%,-21%,-23%
CC(=O)c1ccc(OCCCC(=O)N2CCN(S(=O)(=O)c3ccc(C(C)C)cc3)CC2)cc1,10µM*,-20%,-5%,-21%,?
COc1cccc2c1[C@@H]1CN(CCCCn3c(=O)[nH]c4c(sc5ncc(-c6ccccc6)nc54)c3=O)C[C@@H]1CO2,3.5µM*,7.9µM*,?,?,?
Cc1nc2ccccc2nc1/C=C/c1ccc(N(C)C)cc1,.,.,-11%,20%,.
O=c1oc(-c2ccccc2)cc(Cl)c1Cl,?,11µM*,i,-10%,?
Cc1ccc(Nc2nc3ccccc3s2)c(C)c1,-4%,8.2µM*,?,-16%,10µM*
Cc1ccccc1NC(=O)/C=C/c1cccs1,2%,?,i,-11%,-3%
COC(=O)C1=C(c2ccc(-c3ccccc3)c(F)c2)C[C@@H]2CC[C@H]1N2C(=O)NCC1CC1,?,.,-29%,?,.
COc1cc(C=NNc2ncnc3c2cnn3C(C)C)ccc1O,.,.,.,.,13µM*
Cc1ccc2c(/C=C/c3ccc(N(C)C)cc3)ccnc2c1,.,.,14%,25%,.
Cc1ccc(N2CCN(C(=O)C3CCN(S(=O)(=O)c4ccc5c(c4)oc(=O)n5C)CC3)CC2C)cc1 (configuration not stated),.,12%[46.1 µM],-22%,-18%,7%[46.1 µM]
SMILES,HCV inhibitor,MARV entry inh,Vaccinia mCherry,VACV Venus inh,Lassa entry inh
Cc1nc([N+](=O)[O-])c(Sc2nc3ccccc3n2C)n1Cc1ccccc1,13µM*,?,-17%,-13%,?
Cc1cc(C(=O)Nc2cccc(-c3nc(CNC(=O)c4cc5ccccc5[nH]4)c(C)o3)c2)c(C)o1,.,.,-1%,-7%,.
N#C/C(=C\c1ccc(-c2ccc([N+](=O)[O-])cc2)o1)C(=O)Nc1nc(-c2cccs2)cs1,10µM*,.,.,.,.
CCCCN(C(=O)CSc1nn(-c2ccc(F)cc2)c(=S)s1)c1c(N)n(CCCC)c(=O)[nH]c1=O,?,?,-13%,-7%,-18%
O=S(=O)(Nc1cc(Sc2ncn[nH]2)c(O)c2ccccc12)c1ccccc1,?,?,6.3µM*,2.5µM*,?
Cc1ccc(N2C(=O)CS(=O)(=O)C23C(=O)N(Cc2ccc(Cl)cc2)c2ccccc23)cc1C (configuration not stated),.,.,-5%,-2%,-2%[46.1 µM]
Cc1ccc(S(=O)(=O)N2CCOCC2)cc1NC(=O)COc1ccc(C(=O)c2ccccc2)cc1,10µM*,.,.,.,.
CC[C@@H](CC1CCCCC1)C(=O)N(Cc1ccccc1)c1ccccc1,10µM*,.,?,-11%,.
COc1ccc(NC(=O)CN2CCN(Cc3ccccc3)S2(=O)=O)c(OC)c1,.,.,-13%,-6%,-3%[46.1 µM]
CCC(CC)C(=O)c1c[nH]c(C(=O)NCc2ccco2)c1,6%,-7%,.,.,?
COC(=O)C1=C2CCCO[C@H]2[C@@H]2[C@@H](C)[C@H](OC)c3ccccc3[C@@H]12,.,2%[14.2 µM],.,.,.
CCCOc1nc(N)c(C#N)c(-c2ccccc2F)c1C#N,35µM*,-8%,-25%,-22%,?
COc1ccc(N2CC(NC(=O)C3CC3)CC2=O)cc1OC (configuration not stated),.,.,4%,5%,7%[46.1 µM]
COc1cc(/C=N\NC(=O)CNC(=O)C2COc3ccccc3O2)ccc1O (configuration not stated),8%,1%,-18%,-17%,8%
COc1ccc(-c2cc(C(F)(F)F)n3nc(C(=O)N(C)Cc4ccccc4)cc3n2)cc1OC,10µM*,.,-15%,-12%,.
CN(CCc1ccccc1)C(=O)c1ccc(NC(=O)Cc2ccc(NC(=O)C3CCCN(S(=O)(=O)c4cccc([N+](=O)[O-])c4)C3)cc2)cc1 (configuration not stated),?,.,?,-18%,.
O=c1c2sc3nc(N4CCOCC4)c4c(c3c2ncn1C(c1ccccc1)c1ccccc1)CCCC4,2%,.,.,.,.
CCn1nc(C(=O)O)c(=O)c2c1CC1=C(C2)OCO1,.,5%,.,.,.
CCO[C@H](c1cc(OC)cc([N+](=O)[O-])c1OC)[C@H](C)C=CCC(=O)OC,.,1%[14.2 µM],.,.,.
OC(CNCC(c1ccc(Cl)cc1Cl)c1c[nH]c2ccccc12)c1ccccc1 (configuration not stated),?,7.9µM*,?,?,?
C=CCn1c(O)c(N=NC(=O)C(O)c2ccccc2)c2ccccc21 (configuration not stated),-22%,.,.,.,.
